2 sequences from PMC7862700, “An all-to-all approach to the identification of sequence-specific readers for epigenetic DNA modifications on cytosine” can be followed below.

Holding throughout (assay): DAPPL (digital affinity profiling via proximity ligation, sequencing); 10 mM Tris-HCl pH 7.5, 50 mM NaCl, 1 mM DTT, 4% glycerol, room temperature, 30 min; GST-TFs on glutathione beads, 16-mer random dsDNA library, 0.1% formaldehyde crosslink after washing; high values mean tight binding
Conditions in all cases: protein: recombinant; tags: N-terminal GST; dsDNA, one strand shown

One experiment concerns the target T1, FLI1 (Homo sapiens, UniProt Q01543 1-452).
T1 sequence: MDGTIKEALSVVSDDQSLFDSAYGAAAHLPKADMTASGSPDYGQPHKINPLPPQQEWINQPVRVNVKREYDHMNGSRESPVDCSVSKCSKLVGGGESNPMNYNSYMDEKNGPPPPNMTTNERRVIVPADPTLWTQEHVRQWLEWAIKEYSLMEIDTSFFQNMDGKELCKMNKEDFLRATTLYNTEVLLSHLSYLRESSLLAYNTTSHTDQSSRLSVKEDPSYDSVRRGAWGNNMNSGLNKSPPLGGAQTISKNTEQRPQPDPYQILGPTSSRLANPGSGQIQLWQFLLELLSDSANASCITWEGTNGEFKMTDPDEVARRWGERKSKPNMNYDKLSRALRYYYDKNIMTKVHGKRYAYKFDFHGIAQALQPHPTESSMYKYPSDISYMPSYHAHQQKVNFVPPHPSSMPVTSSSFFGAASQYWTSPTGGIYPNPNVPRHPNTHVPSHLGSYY
An outline of the steps: (§1)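 Each value of binding signal is a hexamer's read frequency for a factor divided by the same hexamer's frequency in the tag-only sample. Barcoded, bead-captured GST fusions of human transcription factors made in yeast were pooled with that sample and incubated with 200 nmole of a random double-stranded 16-mer DNA library in Tris/NaCl/DTT/glycerol buffer at room temperature for 30 min. Washing, 0.1% formaldehyde crosslinking, proximity ligation, PCR and Illumina NextSeq500 sequencing followed.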

In another experiment the target is ELF1 (Homo sapiens, UniProt P32519 1-619). An outline of the steps: as §1
Chain of ELF1 (P32519 whole entry): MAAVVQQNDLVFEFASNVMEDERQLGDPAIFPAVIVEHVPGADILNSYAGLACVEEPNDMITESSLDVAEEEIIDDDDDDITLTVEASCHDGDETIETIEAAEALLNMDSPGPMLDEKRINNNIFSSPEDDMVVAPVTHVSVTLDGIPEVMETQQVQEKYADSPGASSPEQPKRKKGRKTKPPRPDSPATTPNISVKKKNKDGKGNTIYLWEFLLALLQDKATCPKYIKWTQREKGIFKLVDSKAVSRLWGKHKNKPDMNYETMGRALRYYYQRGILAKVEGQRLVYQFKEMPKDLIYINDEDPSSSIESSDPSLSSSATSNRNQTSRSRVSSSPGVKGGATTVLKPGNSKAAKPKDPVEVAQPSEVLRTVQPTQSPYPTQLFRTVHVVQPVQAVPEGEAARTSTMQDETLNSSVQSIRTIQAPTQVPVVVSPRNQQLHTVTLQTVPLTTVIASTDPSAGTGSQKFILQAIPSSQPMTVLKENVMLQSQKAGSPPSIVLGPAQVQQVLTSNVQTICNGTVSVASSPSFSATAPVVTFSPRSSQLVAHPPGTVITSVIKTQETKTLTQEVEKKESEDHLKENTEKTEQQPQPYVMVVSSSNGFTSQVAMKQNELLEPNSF
In a further experiment the target is T2, EHF (Homo sapiens, UniProt Q9NZC4 1-300).
T2 sequence: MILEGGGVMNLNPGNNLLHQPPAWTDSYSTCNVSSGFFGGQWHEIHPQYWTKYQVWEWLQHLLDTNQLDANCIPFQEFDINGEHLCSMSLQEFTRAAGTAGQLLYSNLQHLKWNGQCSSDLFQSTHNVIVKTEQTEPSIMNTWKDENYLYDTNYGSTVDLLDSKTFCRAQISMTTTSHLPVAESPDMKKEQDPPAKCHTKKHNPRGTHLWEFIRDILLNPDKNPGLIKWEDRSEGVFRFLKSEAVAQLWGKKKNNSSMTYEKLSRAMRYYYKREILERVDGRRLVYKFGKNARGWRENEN
In short, it runs like this: as §1

The next experiment addresses SPIB (Homo sapiens, UniProt Q01892 1-262). In short, it runs like this: as §1
The target of a further experiment is T3, SPIC (Homo sapiens, UniProt Q8N5J4 1-248).
T3 sequence: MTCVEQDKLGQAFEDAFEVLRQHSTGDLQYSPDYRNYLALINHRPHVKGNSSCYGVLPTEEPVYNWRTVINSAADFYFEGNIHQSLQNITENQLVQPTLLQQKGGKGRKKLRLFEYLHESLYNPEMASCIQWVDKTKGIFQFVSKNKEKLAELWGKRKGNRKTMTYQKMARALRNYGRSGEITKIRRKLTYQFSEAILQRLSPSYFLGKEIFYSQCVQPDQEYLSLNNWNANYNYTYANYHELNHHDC
In short, it runs like this:
as §1

The target in the next experiment is ELF4 (Homo sapiens, UniProt Q99607 1-663). An outline of the steps: as §1
Chain of ELF4 (Q99607 whole entry): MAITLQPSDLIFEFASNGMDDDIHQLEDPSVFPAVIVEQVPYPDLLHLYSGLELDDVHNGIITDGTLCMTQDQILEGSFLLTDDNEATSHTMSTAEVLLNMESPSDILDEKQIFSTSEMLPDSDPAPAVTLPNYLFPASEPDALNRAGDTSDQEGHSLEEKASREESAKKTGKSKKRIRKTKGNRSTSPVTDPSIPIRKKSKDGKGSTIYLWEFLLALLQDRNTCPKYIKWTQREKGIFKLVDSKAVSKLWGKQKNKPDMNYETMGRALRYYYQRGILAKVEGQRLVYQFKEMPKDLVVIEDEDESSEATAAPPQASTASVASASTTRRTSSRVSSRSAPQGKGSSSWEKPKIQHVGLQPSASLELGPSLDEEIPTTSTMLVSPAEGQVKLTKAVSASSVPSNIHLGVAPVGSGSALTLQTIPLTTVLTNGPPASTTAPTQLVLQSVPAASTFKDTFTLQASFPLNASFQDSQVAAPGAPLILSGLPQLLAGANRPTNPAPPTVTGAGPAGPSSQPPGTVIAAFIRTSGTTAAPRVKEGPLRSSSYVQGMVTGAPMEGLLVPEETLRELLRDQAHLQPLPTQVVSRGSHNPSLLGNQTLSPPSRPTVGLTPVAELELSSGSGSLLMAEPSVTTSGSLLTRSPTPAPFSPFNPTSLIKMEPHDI
In a further experiment the target is T4, ELK4 (Homo sapiens, UniProt P28324-2 1-405).
T4 sequence: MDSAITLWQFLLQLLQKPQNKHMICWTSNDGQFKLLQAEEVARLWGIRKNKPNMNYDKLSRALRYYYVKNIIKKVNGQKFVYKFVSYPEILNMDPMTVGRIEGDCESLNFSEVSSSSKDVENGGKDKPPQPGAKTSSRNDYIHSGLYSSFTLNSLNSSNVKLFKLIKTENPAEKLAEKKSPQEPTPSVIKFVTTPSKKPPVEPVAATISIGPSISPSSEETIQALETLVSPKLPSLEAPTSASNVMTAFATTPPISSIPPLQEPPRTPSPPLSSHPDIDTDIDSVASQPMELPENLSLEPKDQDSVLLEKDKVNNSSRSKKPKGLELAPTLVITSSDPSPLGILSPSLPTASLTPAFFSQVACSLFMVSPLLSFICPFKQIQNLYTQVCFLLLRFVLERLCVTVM
An outline of the steps: as §1

A further experiment concerns the target T5, ETV2 (Homo sapiens, UniProt O00321 1-342).
T5 sequence: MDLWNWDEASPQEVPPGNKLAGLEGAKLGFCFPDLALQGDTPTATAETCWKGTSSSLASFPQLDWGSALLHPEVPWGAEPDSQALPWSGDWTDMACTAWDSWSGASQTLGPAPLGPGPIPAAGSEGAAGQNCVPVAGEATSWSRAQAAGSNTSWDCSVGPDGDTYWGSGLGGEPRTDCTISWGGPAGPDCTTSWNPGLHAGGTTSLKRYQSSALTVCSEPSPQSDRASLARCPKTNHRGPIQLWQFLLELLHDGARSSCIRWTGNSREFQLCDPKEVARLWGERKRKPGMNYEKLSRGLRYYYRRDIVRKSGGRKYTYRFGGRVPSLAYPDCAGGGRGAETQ
An outline of the steps: as §1

The next experiment concerns the target CRX (Homo sapiens, UniProt O43186 1-299). An outline of the steps: as §1
The target in the next experiment is T6, ERF (Homo sapiens, UniProt P50548 1-548).
T6 sequence: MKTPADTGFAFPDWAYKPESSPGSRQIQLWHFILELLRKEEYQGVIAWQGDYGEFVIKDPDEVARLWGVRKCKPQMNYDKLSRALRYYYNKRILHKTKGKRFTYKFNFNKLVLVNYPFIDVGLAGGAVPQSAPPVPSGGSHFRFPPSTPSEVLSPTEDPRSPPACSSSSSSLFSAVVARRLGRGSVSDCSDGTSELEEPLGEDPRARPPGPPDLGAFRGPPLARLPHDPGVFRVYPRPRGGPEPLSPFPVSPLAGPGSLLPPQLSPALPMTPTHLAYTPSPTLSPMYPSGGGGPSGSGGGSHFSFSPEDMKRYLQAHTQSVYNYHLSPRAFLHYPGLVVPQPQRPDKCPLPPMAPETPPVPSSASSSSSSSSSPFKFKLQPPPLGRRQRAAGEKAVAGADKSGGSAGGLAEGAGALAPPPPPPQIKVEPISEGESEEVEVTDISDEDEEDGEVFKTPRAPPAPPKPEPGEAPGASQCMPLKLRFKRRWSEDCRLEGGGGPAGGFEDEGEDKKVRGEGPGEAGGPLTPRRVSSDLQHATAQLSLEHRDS
An outline of the steps:
as §1

The target in a further experiment is T7, ETV7 (Homo sapiens, UniProt Q9Y603 1-341).
T7 sequence: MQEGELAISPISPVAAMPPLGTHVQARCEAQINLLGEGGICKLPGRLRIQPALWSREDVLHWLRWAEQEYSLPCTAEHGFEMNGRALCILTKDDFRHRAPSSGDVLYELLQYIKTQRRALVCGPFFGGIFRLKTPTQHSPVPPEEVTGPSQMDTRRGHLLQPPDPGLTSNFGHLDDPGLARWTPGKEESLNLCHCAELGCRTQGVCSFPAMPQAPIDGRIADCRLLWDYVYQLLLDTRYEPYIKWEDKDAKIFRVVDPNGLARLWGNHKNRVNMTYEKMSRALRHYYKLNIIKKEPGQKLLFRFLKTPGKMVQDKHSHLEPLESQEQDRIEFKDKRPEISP
An outline of the steps:
as §1

In another experiment the target is ETV6 (Homo sapiens, UniProt P41212 1-452). An outline of the steps:
as §1

The target in another experiment is T8, ELF3 (Homo sapiens, UniProt P78545 1-371).
T8 sequence: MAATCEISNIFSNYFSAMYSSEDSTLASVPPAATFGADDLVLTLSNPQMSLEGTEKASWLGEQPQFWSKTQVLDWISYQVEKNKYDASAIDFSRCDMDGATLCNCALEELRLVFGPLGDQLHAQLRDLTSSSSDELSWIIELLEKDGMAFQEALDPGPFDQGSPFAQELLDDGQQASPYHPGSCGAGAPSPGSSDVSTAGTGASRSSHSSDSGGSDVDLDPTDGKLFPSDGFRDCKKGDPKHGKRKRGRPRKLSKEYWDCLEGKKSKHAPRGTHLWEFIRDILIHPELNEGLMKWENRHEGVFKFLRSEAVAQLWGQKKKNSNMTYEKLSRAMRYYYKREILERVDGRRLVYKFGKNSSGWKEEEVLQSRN
An outline of the steps: as §1

The next experiment has as its target ETV1 (Homo sapiens, UniProt P50549 1-477). In short, it runs like this:
as §1

Another experiment concerns the target T9, ETV3L (Homo sapiens, UniProt Q6ZN32 1-361).
T9 sequence: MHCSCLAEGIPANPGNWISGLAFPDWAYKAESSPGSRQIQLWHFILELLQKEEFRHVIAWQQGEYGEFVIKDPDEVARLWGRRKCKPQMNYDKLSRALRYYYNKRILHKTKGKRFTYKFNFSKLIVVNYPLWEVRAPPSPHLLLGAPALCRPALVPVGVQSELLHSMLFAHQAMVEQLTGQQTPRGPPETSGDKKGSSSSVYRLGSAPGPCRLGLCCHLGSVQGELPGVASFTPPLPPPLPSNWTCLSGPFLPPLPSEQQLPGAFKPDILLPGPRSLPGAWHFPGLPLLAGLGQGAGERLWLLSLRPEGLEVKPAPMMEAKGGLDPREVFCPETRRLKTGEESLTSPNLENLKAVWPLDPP
In short, it runs like this: as §1

In the next experiment the target is T10, ETV3 (Homo sapiens, UniProt P41162-2 1-143).
T10 sequence: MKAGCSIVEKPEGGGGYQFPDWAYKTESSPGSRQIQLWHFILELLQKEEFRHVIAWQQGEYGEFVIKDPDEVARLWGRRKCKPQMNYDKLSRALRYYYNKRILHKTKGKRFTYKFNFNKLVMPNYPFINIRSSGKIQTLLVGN
An outline of the steps:
as §1

Chain of ETV6 (P41212 whole entry): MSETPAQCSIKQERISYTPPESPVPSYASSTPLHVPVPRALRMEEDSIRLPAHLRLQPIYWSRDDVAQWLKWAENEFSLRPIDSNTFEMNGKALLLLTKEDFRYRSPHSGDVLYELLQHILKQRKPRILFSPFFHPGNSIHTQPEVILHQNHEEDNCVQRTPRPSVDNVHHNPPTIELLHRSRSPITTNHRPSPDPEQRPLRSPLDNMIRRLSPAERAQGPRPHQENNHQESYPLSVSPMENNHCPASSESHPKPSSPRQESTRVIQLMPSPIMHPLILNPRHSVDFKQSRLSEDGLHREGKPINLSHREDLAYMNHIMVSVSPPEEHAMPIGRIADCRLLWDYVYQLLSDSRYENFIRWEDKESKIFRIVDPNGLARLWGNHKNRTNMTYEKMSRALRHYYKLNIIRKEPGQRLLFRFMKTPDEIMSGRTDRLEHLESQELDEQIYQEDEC
Chain of SPIB (Q01892 whole entry): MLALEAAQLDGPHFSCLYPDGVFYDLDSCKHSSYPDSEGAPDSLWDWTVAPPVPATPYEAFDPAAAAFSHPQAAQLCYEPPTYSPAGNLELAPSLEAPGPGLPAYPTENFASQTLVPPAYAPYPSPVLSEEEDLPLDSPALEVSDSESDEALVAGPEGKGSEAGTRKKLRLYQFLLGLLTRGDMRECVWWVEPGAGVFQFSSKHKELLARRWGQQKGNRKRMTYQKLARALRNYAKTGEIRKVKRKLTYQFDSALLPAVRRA
Chain of ETV1 (P50549 whole entry): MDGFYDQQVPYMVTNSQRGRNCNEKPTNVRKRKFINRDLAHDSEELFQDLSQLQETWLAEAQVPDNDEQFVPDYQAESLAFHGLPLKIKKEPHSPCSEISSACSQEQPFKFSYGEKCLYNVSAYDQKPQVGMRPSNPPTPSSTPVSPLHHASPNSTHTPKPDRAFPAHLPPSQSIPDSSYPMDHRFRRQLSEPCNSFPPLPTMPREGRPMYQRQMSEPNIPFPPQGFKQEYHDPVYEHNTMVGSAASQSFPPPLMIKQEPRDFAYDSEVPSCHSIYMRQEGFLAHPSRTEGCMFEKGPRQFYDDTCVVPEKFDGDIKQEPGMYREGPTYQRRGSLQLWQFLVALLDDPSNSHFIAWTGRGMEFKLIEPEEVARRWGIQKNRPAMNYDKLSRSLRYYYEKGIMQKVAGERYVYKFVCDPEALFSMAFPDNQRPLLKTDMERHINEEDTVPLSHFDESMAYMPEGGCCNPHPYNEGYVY
Chain of CRX (O43186 whole entry): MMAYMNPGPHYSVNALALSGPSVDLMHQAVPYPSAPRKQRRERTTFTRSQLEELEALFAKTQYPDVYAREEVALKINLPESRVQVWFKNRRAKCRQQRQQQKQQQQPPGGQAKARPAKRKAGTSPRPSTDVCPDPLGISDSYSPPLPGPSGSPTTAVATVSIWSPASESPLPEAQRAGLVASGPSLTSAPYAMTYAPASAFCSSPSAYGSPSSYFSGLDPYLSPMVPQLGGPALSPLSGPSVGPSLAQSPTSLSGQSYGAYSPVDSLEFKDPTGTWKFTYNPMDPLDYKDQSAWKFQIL

TAGTTG: the binding signal with FLI1 was 1.04 fold enrichment (6-mer frequency, TF over GST control); with ELF1, 1.01 fold enrichment (6-mer frequency, TF over GST control); in the experiment with EHF it was 1.01 fold enrichment (6-mer frequency, TF over GST control); with SPIB it was 1.02 fold enrichment (6-mer frequency, TF over GST control); with SPIC it was 1 fold enrichment (6-mer frequency, TF over GST control); with ELF4, 1.01 fold enrichment (6-mer frequency, TF over GST control). Further, the binding signal was 1.18 fold enrichment (6-mer frequency, TF over GST control) with ELK4; 1.01 fold enrichment (6-mer frequency, TF over GST control) with ETV2; 1.03 fold enrichment (6-mer frequency, TF over GST control) with CRX; 1.07 fold enrichment (6-mer frequency, TF over GST control) with ERF; 1.02 fold enrichment (6-mer frequency, TF over GST control) with ETV7; 1.01 fold enrichment (6-mer frequency, TF over GST control) with ETV6.
Consider GCTAGG, for which the binding signal with FLI1 is 1.01 fold enrichment (6-mer frequency, TF over GST control); in the experiment with EHF it was 1.12 fold enrichment (6-mer frequency, TF over GST control); with SPIC, 1.03 fold enrichment (6-mer frequency, TF over GST control); in the experiment with ELF4 it was 1.06 fold enrichment (6-mer frequency, TF over GST control); with ELK4, 1.08 fold enrichment (6-mer frequency, TF over GST control); with ELF3, 1.14 fold enrichment (6-mer frequency, TF over GST control). Besides, the binding signal with ETV1 is 1 fold enrichment (6-mer frequency, TF over GST control); with ERF, 1.01 fold enrichment (6-mer frequency, TF over GST control); with ETV3L, 1.06 fold enrichment (6-mer frequency, TF over GST control); with ETV3, 1.03 fold enrichment (6-mer frequency, TF over GST control); with ETV6 it was 1.07 fold enrichment (6-mer frequency, TF over GST control).
